A short description of test [1]: antimalarial activity against Dd2 strain (AID 2302;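 active = growth inhibition above 50% at the single 2 µM test dose, taken to imply half-maximal potency below 2 µM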;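 note: 0% = DMSO untreated growth and 100% = chloroquine plus artemisinin killed control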). The note with it: P. falciparum Dd2 in RBCs, LDH growth readout, 72 h; at 2 µM; active compounds read high.
Test [2] is described as follows: human hepatoma cell viability loss – ATP luminescence, cytotoxicity control for P. falciparum antimalarial project, primary screen (AID 2303;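 active = inhibition above 50%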;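 note: 0% = DMSO wells and 100% = digitonin-killed cells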). The note with it: HepG2 viability, 24-48 h, at 10 µM, active compounds read high.
For test [3], the target named is L-lactate dehydrogenase (Plasmodium falciparum (isolate CDC / Honduras)) (UniProt Q27743). The experiment in a line: PfLDH activity inhibition – cell lysate, 3D7 strain, counter-screen for P. falciparum growth inhibition project (AID 2304).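 Note: 0% = vehicle and 100% = reference inhibitor.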 Conditions: P. falciparum 3D7 crude extract, LDH APAD/NBT absorbance; at 2 µM; active compounds read high. A general note: Counterscreens check selectivity or assay interference.
Sequence of L-lactate dehydrogenase (Plasmodium falciparum (isolate CDC / Honduras)) (Q27743 whole entry, looked up): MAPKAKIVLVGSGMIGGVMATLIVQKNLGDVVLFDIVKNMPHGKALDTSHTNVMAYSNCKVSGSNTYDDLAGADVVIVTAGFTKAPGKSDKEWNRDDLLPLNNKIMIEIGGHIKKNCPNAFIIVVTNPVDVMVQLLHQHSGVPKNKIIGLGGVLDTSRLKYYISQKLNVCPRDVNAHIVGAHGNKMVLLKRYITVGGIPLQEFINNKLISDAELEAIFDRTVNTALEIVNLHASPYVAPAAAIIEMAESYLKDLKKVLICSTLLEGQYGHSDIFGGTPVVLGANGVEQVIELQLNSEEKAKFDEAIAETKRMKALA

A short description of test [4]: inhibition of 3D7 malaria parasite growth – strain 3D7 (AID 2306).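 Note: 0% = DMSO wells and 100% = chloroquine plus artemisinin control wells.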 The note with it: P. falciparum 3D7 erythrocytic growth, LDH absorbance, 72 h; at 2 µM; active compounds read high.
Test [5] deals with Calcium-dependent protein kinase 1 (Plasmodium falciparum (isolate 3D7)) (UniProt P62344). Kind of test: PfCDPK1 kinase inhibitors, biochemical, TCAMS library (AID 1159585; cut-off not given, nearly all actives have IC50 up to about 0.98 µM;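 note: inhibitors leave more ATP so luminescence rises with inhibition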). Conditions: recombinant PfCDPK1, Kinase-Glo ATP depletion luminescence. (Kinase-Glo measures the ATP left after a reaction by luminescence.)
Sequence of Calcium-dependent protein kinase 1 (Plasmodium falciparum (isolate 3D7)) (P62344 whole entry, looked up): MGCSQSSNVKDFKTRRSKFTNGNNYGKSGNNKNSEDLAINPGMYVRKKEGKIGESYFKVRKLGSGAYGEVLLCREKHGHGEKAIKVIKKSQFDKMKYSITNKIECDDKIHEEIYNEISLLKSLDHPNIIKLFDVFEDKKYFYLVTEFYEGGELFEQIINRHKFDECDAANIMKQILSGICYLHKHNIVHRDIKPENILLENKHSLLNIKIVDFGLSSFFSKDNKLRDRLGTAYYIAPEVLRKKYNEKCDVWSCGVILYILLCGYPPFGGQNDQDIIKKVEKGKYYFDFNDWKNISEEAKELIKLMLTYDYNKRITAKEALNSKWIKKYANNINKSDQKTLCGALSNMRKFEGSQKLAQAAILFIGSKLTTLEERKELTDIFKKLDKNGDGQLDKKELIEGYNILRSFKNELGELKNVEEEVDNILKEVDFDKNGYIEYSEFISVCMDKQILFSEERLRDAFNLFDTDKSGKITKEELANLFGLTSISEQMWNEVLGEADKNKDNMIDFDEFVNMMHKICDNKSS
In test [6] the target is Plasmodium falciparum protein kinase 6 (PK6, PF3D7_1337100) (UniProt Q8IDW1). Kind of test: PfPK6 kinase inhibitors, biochemical, TCAMS library (AID 1159586). The note with it: recombinant PfPK6, Kinase-Glo ATP depletion luminescence.
Sequence of Plasmodium falciparum protein kinase 6 (PK6, PF3D7_1337100) (Q8IDW1 1-305): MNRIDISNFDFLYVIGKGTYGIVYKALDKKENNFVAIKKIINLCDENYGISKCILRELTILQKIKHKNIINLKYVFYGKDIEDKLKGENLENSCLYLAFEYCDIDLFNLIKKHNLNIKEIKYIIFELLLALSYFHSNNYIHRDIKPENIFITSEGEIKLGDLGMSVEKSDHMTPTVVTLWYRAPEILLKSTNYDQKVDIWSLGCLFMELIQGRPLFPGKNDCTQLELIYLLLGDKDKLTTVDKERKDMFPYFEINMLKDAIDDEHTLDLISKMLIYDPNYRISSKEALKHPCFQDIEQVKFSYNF
Test [7] addresses Protein kinase 7 (PK7), Plasmodium falciparum 3D7 (PF3D7_0213400) (UniProt Q7YTF7). Kind of test: inhibition of Plasmodium PK7 catalytic activity – biochemical, TCAMS antimalarial set, Kinase-Glo luminescence (AID 1159587). Conditions: recombinant PfPK7, Kinase-Glo ATP depletion luminescence.
Test [8] has as its target Calcium-dependent protein kinase 4 (Plasmodium falciparum (isolate 3D7)) (UniProt Q8IBS5). Kind of test: PfCDPK4 kinase inhibitors, biochemical, TCAMS library (AID 1159588; cut-off not given, nearly all actives have IC50 up to about 0.91 µM). The note with it: recombinant PfCDPK4, Kinase-Glo ATP depletion luminescence.

Among the data in PubChem BioAssay are growth inhibition, inhibition and outcome values, retold here.

Unmarked numbers belong to inactive results. For some of these results: Entries with a potency or affinity are not part of this list. Calls of active or inactive are those of the source. Unless noted, the rule behind the calls is not given here.

Sequence of Protein kinase 7 (PK7), Plasmodium falciparum 3D7 (PF3D7_0213400) (Q7YTF7 1-343): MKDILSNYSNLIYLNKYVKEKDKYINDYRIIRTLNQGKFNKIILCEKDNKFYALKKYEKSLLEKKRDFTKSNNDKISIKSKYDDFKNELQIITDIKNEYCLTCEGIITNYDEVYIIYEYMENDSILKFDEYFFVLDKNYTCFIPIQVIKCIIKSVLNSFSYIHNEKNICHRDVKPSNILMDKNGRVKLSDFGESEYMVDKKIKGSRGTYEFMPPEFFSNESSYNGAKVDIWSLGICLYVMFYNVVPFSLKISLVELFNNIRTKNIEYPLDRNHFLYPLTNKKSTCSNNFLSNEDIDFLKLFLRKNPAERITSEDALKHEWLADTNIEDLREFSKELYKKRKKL
Sequence of Calcium-dependent protein kinase 4 (Plasmodium falciparum (isolate 3D7)) (Q8IBS5 whole entry, looked up): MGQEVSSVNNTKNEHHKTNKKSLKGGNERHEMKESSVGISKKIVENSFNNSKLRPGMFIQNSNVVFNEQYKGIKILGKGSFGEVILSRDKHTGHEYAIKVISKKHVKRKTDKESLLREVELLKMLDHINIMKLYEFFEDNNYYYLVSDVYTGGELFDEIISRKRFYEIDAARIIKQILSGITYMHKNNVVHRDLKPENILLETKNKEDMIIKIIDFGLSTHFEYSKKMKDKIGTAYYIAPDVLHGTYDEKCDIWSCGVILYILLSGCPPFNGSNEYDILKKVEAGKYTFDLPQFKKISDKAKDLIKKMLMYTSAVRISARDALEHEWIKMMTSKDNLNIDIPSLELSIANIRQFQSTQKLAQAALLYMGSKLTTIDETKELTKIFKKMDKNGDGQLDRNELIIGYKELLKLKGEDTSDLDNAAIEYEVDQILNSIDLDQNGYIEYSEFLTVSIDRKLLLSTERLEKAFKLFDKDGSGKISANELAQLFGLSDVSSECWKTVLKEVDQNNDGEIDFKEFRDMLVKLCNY

In the case of `COCCn1c(C)cc(C(=O)CN2C(=O)NC(C)(c3ccc(C(C)(C)C)cc3)C2=O)c1C` (stereo not given), the growth inhibition in test [1] is 96% (active); in test [4] it was 97% (active). Besides, the results for the inhibition in test [2] and in test [3] were 7% and 1%, respectively. The outcome in test [5], in test [6], in test [7] and in test [8] was inactive.

For the compound `COc1ccc(NS(=O)(=O)c2ccc(C(=O)Nc3ccc(C(F)(F)F)cc3)cc2)cc1N1CCN(CC2CC2)CC1`, the results for the growth inhibition in test [1] and in test [4] were -5% and 92% (active), respectively. Besides, the values for the inhibition in test [2] and in test [3] were 15% and 1%, respectively. Also, the outcome in test [5], in test [6], in test [7] and in test [8] was inactive.

For `Cc1cc(-c2ccc3occ(CCN)c3c2)cnc1N`, the growth inhibition in test [1] was 56% (active); in test [4], 92% (active). Moreover, the inhibition in test [2] is -5%; in test [3], -2%. Besides, the outcome in test [5], in test [6], in test [7] and in test [8] was inactive.

Take `CC(=O)Nc1ccc(OCCN(Cc2ccccc2C(F)(F)F)c2ccc(C#N)c(C(F)(F)F)c2)c(Cl)c1`: the growth inhibition was 78% (active) in test [1] and 98% (active) in test [4]. Moreover, the inhibition in test [2] is -6%; in test [3], -3%. Besides, the outcome in test [5], in test [6], in test [7] and in test [8] was inactive.

As to `COc1ccc(-c2ccc(NC(=O)c3ccc(C#N)cc3)c(F)c2)cc1CN(C)CCN(C)C`, the results for the growth inhibition in test [1] and in test [4] were 0% and 88% (active), respectively. In addition, the inhibition in test [2] was 24%; in test [3], -4%. Besides, the result in test [5], in test [6], in test [7] and in test [8] was inactive.

As for `COc1ccc(Nc2nc(NCc3ccc(-n4ccnc4)cc3)cc(-c3ccc(OC)cc3)n2)cc1`, the growth inhibition is 25% in test [1] and 96% (active) in test [4]. The inhibition in test [2] was 8%; in test [3] it was -2%. The outcome in test [5], in test [6], in test [7] and in test [8] was inactive.

As to `Cc1ccc(NC(=O)Nc2ccc(Br)cc2)cc1OCCN(C)C`, the values for the growth inhibition in test [1] and in test [4] were 15% and 84% (active), respectively. The inhibition was 13% in test [2] and -1% in test [3]. The outcome in test [5], in test [6], in test [7] and in test [8] was inactive.

Take `O=C(Nc1cc(Cl)cc(Cl)c1)Nc1ccnc2ccccc12`: the growth inhibition in test [1] was 65% (active); in test [4] it was 96% (active). Moreover, the inhibition in test [2] was 15%; in test [3] it was -2%. Besides, the result in test [5], in test [6], in test [7] and in test [8] was inactive.

As for `CN1CCN(c2ccnc3ccc(NC(=O)Nc4ccc(-c5ccncc5)c(C(F)(F)F)c4)cc23)CC1`, the growth inhibition in test [1] and in test [4] was 99% (active) each time. In addition, the inhibition in test [2] is 12%; in test [3], 6%. Besides, the result in test [5], in test [6], in test [7] and in test [8] was inactive.

With `Cc1cnc(C(=O)Nc2cccc(-c3ccc(-c4nc5ccc(F)cc5[nH]4)cc3)c2)cn1`, the growth inhibition was 13% in test [1] and 102% (active) in test [4]. For the same compound, the inhibition in test [2] is 19%; in test [3] it was -2%. Besides, the result in test [5], in test [6], in test [7] and in test [8] was inactive.

Consider `OC1CCCN(Cc2ccc(-c3ccc(-c4nc5ccccc5[nH]4)cc3)cc2)C1` (stereo not given), for which the figures for the growth inhibition in test [1] and in test [4] were 77% (active) and 100% (active), respectively. The inhibition in test [2] was 46%; in test [3] it was -4%. For the same compound, the result in test [5], in test [6], in test [7] and in test [8] was inactive.

Consider `COc1cccc(Nc2nc(C)cc(NCc3ccc(-n4ccnc4)cc3)n2)c1`, for which the growth inhibition in test [1] was 99% (active); in test [4], 101% (active). The inhibition in test [2] is -13%; in test [3], -5%. Moreover, the outcome in test [5], in test [6], in test [7] and in test [8] was inactive.

As for `Cc1c(S(=O)(=O)Nc2ccc3nccc(N4CCN[C@H](C)C4)c3c2)sc2ccc(Cl)cc12`, the growth inhibition was 0% in test [1] and 96% (active) in test [4]. Besides, the inhibition was 16% in test [2] and -3% in test [3]. Also, the result in test [5], in test [6], in test [7] and in test [8] was inactive.

With `CC(C)CNCc1ccc(-c2ccccc2CNC2CCN(Cc3ccccc3)CC2)cc1`, the growth inhibition in test [1] was 41%; in test [4] it was 101% (active). For the same compound, the inhibition in test [2] was 28%; in test [3], -3%. The result in test [5], in test [6], in test [7] and in test [8] was inactive.

`Cc1ccc(-n2nc(-c3ccccc3)c3cc(C(=O)NCCN)sc32)cc1`: the growth inhibition in test [1] is 43%; in test [4], 92% (active). Moreover, the inhibition was 28% in test [2] and 2% in test [3]. The result in test [5], in test [6], in test [7] and in test [8] was inactive.

Take `CCc1ccc(C2CCN(CCCCNC(=O)c3ccc(NC(=O)c4ccc(Cl)cc4)cc3)CC2)c(OC)c1`: the growth inhibition is 80% (active) in test [1] and 101% (active) in test [4]. The inhibition is 26% in test [2] and -6% in test [3]. For the same compound, the outcome in test [5], in test [6], in test [7] and in test [8] was inactive.

In the case of `CCCNCc1ccc(-c2ccc(CN(CCOC)C(=O)CC3CCCC3=O)cc2)nc1` (stereo not given), the growth inhibition in test [1] was 9%; in test [4] it was 93% (active). Also, the inhibition was 5% in test [2] and 3% in test [3]. Moreover, the result in test [5], in test [6], in test [7] and in test [8] was inactive.

With `CCC(=O)c1ccc(-c2ccc(=O)n(CC(=O)N(CCN(CC)CC)Cc3ccc(-c4ccc(C(F)(F)F)cc4)cc3)n2)cc1`, the growth inhibition in test [1] was 67% (active); in test [4] it was 98% (active). Also, the figures for the inhibition in test [2] and in test [3] were 91% (active) and -7%, respectively. Also, the outcome in test [5], in test [6], in test [7] and in test [8] was inactive.

As to `Cc1cc(NC(=O)Nc2ccc3sccc3c2)c2ccccc2n1`, the growth inhibition in test [1] is 57% (active); in test [4], 99% (active). Further, the inhibition in test [2] is 41%; in test [3], 0%. The outcome in test [5], in test [6], in test [7] and in test [8] was inactive.

As for `CC(C)(C)c1cc(C(=O)Nc2cccnc2)cc(C(=O)Nc2cccnc2)c1`, the growth inhibition in test [1] was 35%; in test [4], 95% (active). Moreover, the inhibition in test [2] is -12%; in test [3], -3%. Also, the outcome in test [5], in test [6], in test [7] and in test [8] was inactive.

As usually defined, the inhibition is the drop in the measured response relative to a control, in per cent.
